Measured values reported in PubChem BioAssay (NCI).
This is part of a sample that, as a whole, favours compounds with a hit. Of some 79,000 tested, about 15% had one in any assay. Unmarked numbers belong to inactive results. Calls of active or inactive are those of the source. Cut-off read from the data, not from the text of the source: active = growth inhibition above about 70%; inactive = the rest.

What was measured:
[1] = NCI Yeast Anticancer Drug Screen. Data for the rad52 strain (AID 147);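 note: 0% = growth of vehicle-treated control cultures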; conditions: S. cerevisiae rad52 mutant growth inhibition, stronger effect = higher value
Summary of the method: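 Inhibition of yeast growth, referenced to vehicle controls, was the measured output for a strain with defective DNA damage repair.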

[2] = NCI Yeast Anticancer Drug Screen. Data for the wt1 strain (AID 149);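 note: 0% = growth of vehicle-treated wt1 cultures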; conditions: S. cerevisiae wt1 strain (SPY 50644) growth inhibition, stronger effect = higher value
Summary of the method: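 Growth inhibition read against vehicle controls after compound exposure of the wt1 yeast strain.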

[3] = NCI Yeast Anticancer Drug Screen. Data for the rad50EPP+ strain (AID 151);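 note: 0% = growth of vehicle-treated control cultures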; conditions: S. cerevisiae rad50 mutant strain, stronger effect = higher value
Summary of the method: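 Genetically defined yeast (rad50EPP+, DNA damage repair alteration) is grown with compound, and inhibition of growth is expressed relative to vehicle-treated controls.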

[4] = NCI Yeast Anticancer Drug Screen. Data for the mgt1 strain (AID 153); conditions: S. cerevisiae mgt1 mutant growth inhibition, stronger effect = higher value
Summary of the method: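 In the mgt1 strain, test compounds were added and growth inhibition was determined relative to vehicle-treated controls.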

[5] = NCI Yeast Anticancer Drug Screen. Data for the rad50 strain (AID 155);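 note: 0% = growth of vehicle-only cultures of the same strain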; conditions: S. cerevisiae rad50 strain growth inhibition, stronger effect = higher value
Summary of the method: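 Readout: growth inhibition relative to vehicle-treated cultures. Compound exposure was carried out in a genetically defined yeast strain deficient in DNA damage repair.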

[6] = NCI Yeast Anticancer Drug Screen. Data for the mec2-1 strain (AID 157); conditions: S. cerevisiae mec2-1 strain, stronger effect = higher value
Summary of the method: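 Each compound was tested on mec2-1 yeast, a strain altered in DNA damage repair or cell cycle control. Growth inhibition is reported relative to vehicle.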

[7] = NCI Yeast Anticancer Drug Screen. Data for the rad14 strain (AID 159);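 note: 0% = growth of vehicle-treated control cultures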; conditions: S. cerevisiae rad14 strain growth inhibition, stronger effect = higher value
Summary of the method: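 Growth inhibition vs vehicle controls; genetically altered yeast strain (DNA damage repair defect) treated with test compounds.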

[8] = NCI Yeast Anticancer Drug Screen. Data for the sgs1 mgt1 strain (AID 161);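 note: 0% = growth of cultures given vehicle only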; conditions: S. cerevisiae sgs1 mgt1 strain, stronger effect = higher value
Summary of the method: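 Genetically altered yeast, compound exposure, growth inhibition relative to vehicle.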

[9] = NCI Yeast Anticancer Drug Screen. Data for the CLN2oe strain (AID 163);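 note: 0% = growth of vehicle-only control cultures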; conditions: S. cerevisiae CLN2oe strain, stronger effect = higher value
Summary of the method: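 First, the altered yeast strain was treated with each compound; second, its growth was measured; finally, inhibition was derived by comparison with vehicle controls.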

[10] = NCI Yeast Anticancer Drug Screen. Data for the cln2 rad14 strain (AID 165);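 note: 0% = growth equal to vehicle treated cultures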; conditions: S. cerevisiae cln2 rad14 strain, stronger effect = higher value
Summary of the method: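 Test compounds were added to cln2 rad14 yeast cultures; inhibition of growth was then determined by comparison with vehicle treatment.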

[11] = NCI Yeast Anticancer Drug Screen. Data for the bub3 strain (AID 167); conditions: S. cerevisiae bub3 mutant strain, stronger effect = higher value
Summary of the method: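 Readout: yeast growth inhibition, expressed relative to vehicle-only wells. The test organism is a mutant strain from a panel with lesions in DNA repair or checkpoint genes.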

[12] = NCI Yeast Anticancer Drug Screen. Data for the wt2 strain (AID 169);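 note: 0% = growth of vehicle-treated yeast cultures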; conditions: S. cerevisiae wt2 strain growth inhibition, stronger effect = higher value
Summary of the method: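 The panel's yeast strains carry defined changes in DNA repair or cell cycle genes. Each strain is grown with compound, and growth loss is scored relative to vehicle.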

[13] = NCI Yeast Anticancer Drug Screen. Data for the mlh1 strain (AID 171);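 note: 0% = growth of vehicle-treated control cultures of the same strain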; conditions: S. cerevisiae mlh1 strain growth inhibition, stronger effect = higher value
Summary of the method: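 Inhibition values reflect reduced yeast growth in the presence of compound, referenced to vehicle controls, using a strain chosen for its alteration in DNA repair or cell cycle control.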

[14] = NCI Yeast Anticancer Drug Screen. Data for the sgs1 strain (AID 173);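 note: 0% = growth of vehicle-only control cultures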; conditions: S. cerevisiae sgs1 mutant, stronger effect = higher value
Summary of the method: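 Vehicle-treated cultures served as reference for growth inhibition of a yeast strain altered in DNA damage repair or cell cycle control after compound exposure.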

[15] = NCI Yeast Anticancer Drug Screen. Data for the mlh1 rad18 strain (AID 175); conditions: S. cerevisiae mlh1 rad18 strain growth inhibition, stronger effect = higher value
Summary of the method: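 Inhibition values reflect reduced growth of mutant yeast versus vehicle-treated controls following compound exposure; the mutations affect DNA damage repair.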

[16] = at 5.0 µM (retest, dose inferred, filed as 0.5)
[17] = at 50.0 µM (retest, dose inferred, filed as 5.0)

With `O=C1c2c(O)cccc2-c2nn(CCNCCO)c3ccc(NCCNCCO)c1c23` the growth inhibition ([1]; at 1.2 µM) was 17%, the growth inhibition ([1]; at 3.7 µM) was 43% and the growth inhibition ([1]; at 11.0 µM) was 73% (active). The growth inhibition ([1]; at 33.0 µM) was 81% (active), the growth inhibition ([1]; at 100.0 µM) was 87% (active) and the growth inhibition ([2]; at 1.2 µM) was 8%. For the same molecule, the growth inhibition ([2]; at 3.7 µM) was -2%, the growth inhibition ([2]; at 11.0 µM) was 11% and the growth inhibition ([2]; at 33.0 µM) was 2%. The growth inhibition ([2]; at 100.0 µM) was -4%, the growth inhibition ([3]; at 1.2 µM) was 15% and the growth inhibition ([3]; at 3.7 µM) was 19%. The growth inhibition ([3]; at 11.0 µM) was 39%, the growth inhibition ([3]; at 33.0 µM) was 54% and the growth inhibition ([3]; at 100.0 µM) was 77% (active). It also gave a growth inhibition ([4]; at 1.2 µM) of 16%, a growth inhibition ([4]; at 3.7 µM) of 11% and a growth inhibition ([4]; at 11.0 µM) of -3%. It also gave a growth inhibition ([4]; at 33.0 µM) of -10%, a growth inhibition ([4]; at 100.0 µM) of 2% and a growth inhibition ([5]; at 1.2 µM) of 26%. The growth inhibition ([5]; at 3.7 µM) was 42%, the growth inhibition [5, 16] was 27% and the growth inhibition ([5]; at 11.0 µM) was 74% (active). The growth inhibition ([5]; at 33.0 µM) was 85% (active), the growth inhibition [5, 17] was 79% (active) and the growth inhibition ([5]; at 50.0 µM) was 76.9% (active). For the same molecule, the growth inhibition ([5]; at 100.0 µM) was 87% (active), the growth inhibition ([6]; at 1.2 µM) was 42% and the growth inhibition ([6]; at 3.7 µM) was 29%. For the same molecule, the growth inhibition [6, 16] was -25%, the growth inhibition ([6]; at 11.0 µM) was 40% and the growth inhibition ([6]; at 33.0 µM) was 10%. For the same molecule, the growth inhibition [6, 17] was -14%, the growth inhibition ([6]; at 50.0 µM) was 20.4% and the growth inhibition ([6]; at 100.0 µM) was 39%. The growth inhibition ([7]; at 1.2 µM) was -3%, the growth inhibition ([7]; at 3.7 µM) was -2% and the growth inhibition ([7]; at 11.0 µM) was -21%. The growth inhibition ([7]; at 33.0 µM) was -13%, the growth inhibition ([7]; at 100.0 µM) was 2% and the growth inhibition [8, 16] was 1%. It also gave a growth inhibition [8, 17] of -2%, a growth inhibition ([8]; at 50.0 µM) of 7% and a growth inhibition ([9]; at 1.2 µM) of 26%. The growth inhibition ([9]; at 3.7 µM) was 22%, the growth inhibition ([9]; at 11.0 µM) was 21% and the growth inhibition ([9]; at 33.0 µM) was 5%. It also gave a growth inhibition ([9]; at 100.0 µM) of 18%, a growth inhibition [10, 16] of 26% and a growth inhibition [10, 17] of 14%. For the same molecule, the growth inhibition ([10]; at 50.0 µM) was -7.2%, the growth inhibition ([11]; at 1.2 µM) was 1% and the growth inhibition ([11]; at 3.7 µM) was -9%. For the same molecule, the growth inhibition [11, 16] was -24%, the growth inhibition ([11]; at 11.0 µM) was -15% and the growth inhibition ([11]; at 33.0 µM) was -30%. For the same molecule, the growth inhibition [11, 17] was -13%, the growth inhibition ([11]; at 50.0 µM) was -19.2% and the growth inhibition ([11]; at 100.0 µM) was -26%. The growth inhibition ([12]; at 1.2 µM) was -46%, the growth inhibition ([12]; at 3.7 µM) was -27% and the growth inhibition ([12]; at 11.0 µM) was -41%. It also gave a growth inhibition ([12]; at 33.0 µM) of -53%, a growth inhibition ([12]; at 100.0 µM) of -42% and a growth inhibition ([13]; at 1.2 µM) of 29%. For the same molecule, the growth inhibition ([13]; at 3.7 µM) was 7%, the growth inhibition ([13]; at 11.0 µM) was 15% and the growth inhibition ([13]; at 33.0 µM) was 13%. For the same molecule, the growth inhibition ([13]; at 100.0 µM) was 21%, the growth inhibition ([14]; at 1.2 µM) was 7% and the growth inhibition ([14]; at 3.7 µM) was 5%. The growth inhibition ([14]; at 11.0 µM) was 7%, the growth inhibition ([14]; at 33.0 µM) was 11% and the growth inhibition ([14]; at 100.0 µM) was 28%. It also gave a growth inhibition [15, 16] of -6% and a growth inhibition [15, 17] of -7%.
